# Many of the other results were omitted from the sample, so the strongest signals are more common in it than they were.
# B1: LngA (Escherichia coli) (protein)
# chain: MLSVYNRTQKFKAEARKKIAKYHELRKQRGMSLLEVIIVLGIIGTIAAGVVILAQRAFDSRAVTDLVTNTNTVRVRMKDAYQRDGKYPDFVDPLSLTANTIKTDTSGIPAAQLVQLGKITPDEVRNNISGDFIAIGGALTSNGAQVKKGFAIELNGLSQEQCRSILGQVGNNWEYVAIGTSASGSYAMTATGVDMSVAASTTVLRSLGNNGQTTLTADKILSTCTAQVNSITLGSR
# Key:
# Assay in all cases: glycan array binding signal (z-score within array); higher = stronger binding
# Conditions in all cases: glycan notation: IUPAC condensed, linker removed
# [1] = target: Fuc(a1-2)Gal(b1-4)GlcNAc(b1-3)Gal(b1-4)GlcNAc(b1-2)Man(a1-3)[Fuc(a1-2)Gal(b1-4)GlcNAc(b1-3)Gal(b1-4)GlcNAc(b1-2)Man(a1-6)]Man(b1-4)GlcNAc(b1-4)GlcNAc
# How it was run: (§1)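 Negative Z-scores can be read as non-binding. The Z-score is calculated within each array and then averaged across arrays of one protein sequence at different concentrations or buffers and across linkers. Arrays, 3228 in all, were curated from the Consortium for Functional Glycomics database and kept only where the protein sequence was available.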
# [2] = target: Fuc(a1-2)Gal(b1-4)[Fuc(a1-3)]GlcNAc(b1-3)Gal(b1-4)[Fuc(a1-3)]GlcNAc(b1-3)Gal(b1-4)[Fuc(a1-3)]GlcNAc
# How it was run: as §1
# [3] = target: Fuc(a1-2)Gal(b1-4)[Fuc(a1-3)]GlcNAc(b1-3)GalNAc
# How it was run: as §1
# [4] = target: Fuc(a1-2)Gal6S(b1-4)Glc6S
# How it was run: as §1
# [5] = target: Fuc(a1-3)[Gal(b1-4)]GlcNAc(b1-6)GalNAc
# How it was run: as §1
# Gal(a1-2)Gal = target: Gal(a1-2)Gal
# How it was run: as §1
# Gal(a1-3)Gal(b1-3)GlcNAc = target: Gal(a1-3)Gal(b1-3)GlcNAc
# How it was run: as §1
# Gal(a1-3)Gal(b1-4)Glc = target: Gal(a1-3)Gal(b1-4)Glc
# How it was run: as §1
# Gal(a1-4)GlcNAc = target: Gal(a1-4)GlcNAc
# How it was run: as §1
# Gal(b1-2)Gal = target: Gal(b1-2)Gal
# How it was run: as §1
# Gal(b1-3)Gal = target: Gal(b1-3)Gal
# How it was run: as §1
# Gal(b1-3)GalNAc = target: Gal(b1-3)GalNAc
# How it was run: as §1
# [6] = target: Gal(b1-3)[Fuc(a1-4)]GlcNAc(b1-6)GalNAc
# How it was run: as §1
# [7] = target: Gal(b1-4)GalNAc(b1-3)[Fuc(a1-2)]Gal(b1-4)GlcNAc
# How it was run: as §1
# [8] = target: Gal(b1-4)GlcNAc(b1-3)Gal(b1-4)GlcNAc(b1-2)Man(a1-3)[Gal(b1-4)GlcNAc(b1-3)Gal(b1-4)GlcNAc(b1-2)Man(a1-6)]Man(b1-4)GlcNAc(b1-4)GlcNAc
# How it was run: as §1
# [9] = target: Gal(b1-4)GlcNAc(b1-3)Gal(b1-4)GlcNAc(b1-2)Man(a1-3)[Gal(b1-4)GlcNAc(b1-3)Gal(b1-4)GlcNAc(b1-2)Man(a1-6)]Man(b1-4)GlcNAc(b1-4)[Fuc(a1-6)]GlcNAc
# How it was run: as §1
# [10] = target: Gal(b1-4)GlcNAc(b1-3)Gal(b1-4)GlcNAc(b1-2)[Gal(b1-4)GlcNAc(b1-3)Gal(b1-4)GlcNAc(b1-6)]Man(a1-6)[Gal(b1-4)GlcNAc(b1-3)Gal(b1-4)GlcNAc(b1-2)Man(a1-3)]Man(b1-4)GlcNAc(b1-4)[Fuc(a1-6)]GlcNAc
# How it was run: as §1
# [11] = target: Gal(b1-4)GlcNAc(b1-3)Gal(b1-4)GlcNAc(b1-3)Gal(b1-4)GlcNAc(b1-2)Man(a1-3)[Gal(b1-4)GlcNAc(b1-3)Gal(b1-4)GlcNAc(b1-3)Gal(b1-4)GlcNAc(b1-2)Man(a1-6)]Man(b1-4)GlcNAc(b1-4)GlcNAc
# How it was run: as §1
# [12] = target: Gal(b1-4)GlcNAc(b1-3)[Gal(b1-4)GlcNAc(b1-6)]Gal(b1-4)GlcNAc
# How it was run: as §1
# [13] = target: Gal(b1-4)GlcNAc(b1-3)[GlcNAc(b1-6)]Gal(b1-4)GlcNAc
# How it was run: as §1
# Gal(b1-4)GlcNAc6P = target: Gal(b1-4)GlcNAc6P
# How it was run: as §1
# Gal(b1-6)Gal = target: Gal(b1-6)Gal
# How it was run: as §1
# Gal3S(b1-3)GlcNAc = target: Gal3S(b1-3)GlcNAc
# How it was run: as §1
# Gal3S(b1-4)Glc = target: Gal3S(b1-4)Glc
# How it was run: as §1
# Gal3S6S(b1-4)GlcNAc6S = target: Gal3S6S(b1-4)GlcNAc6S
# How it was run: as §1
# GalNAc(b1-3)Gal = target: GalNAc(b1-3)Gal
# How it was run: as §1
# [14] = target: GalNAc(b1-4)GlcNAc(b1-2)Man(a1-3)[GalNAc(b1-4)GlcNAc(b1-2)Man(a1-6)]Man(b1-4)GlcNAc(b1-4)GlcNAc
# How it was run: as §1
# GalNAc(b1-4)GlcNAc6S = target: GalNAc(b1-4)GlcNAc6S
# How it was run: as §1
# Glc(a1-6)Glc(a1-6)Glc = target: Glc(a1-6)Glc(a1-6)Glc
# How it was run: as §1
# GlcA(b1-6)Gal = target: GlcA(b1-6)Gal
# How it was run: as §1
# [15] = target: GlcNAc(a1-4)Gal(b1-4)GlcNAc(b1-3)Gal(b1-4)[Fuc(a1-3)]GlcNAc(b1-3)Gal(b1-4)[Fuc(a1-3)]GlcNAc
# How it was run: as §1
# [16] = target: GlcNAc(b1-3)Gal(b1-3)GalNAc
# How it was run: as §1
# GlcNAc(b1-3)Gal(b1-4)Glc = target: GlcNAc(b1-3)Gal(b1-4)Glc
# How it was run: as §1
# [17] = target: GlcNAc(b1-3)Gal(b1-4)GlcNAc(b1-6)[Gal(b1-3)]GalNAc
# How it was run: as §1
# Kdn(a2-3)Gal(b1-3)GalNAc = target: Kdn(a2-3)Gal(b1-3)GalNAc
# How it was run: as §1
# [18] = target: Man(a1-2)Man(a1-2)Man(a1-3)Man
# How it was run: as §1
# [19] = target: Man(a1-2)Man(a1-3)[Man(a1-2)Man(a1-6)]Man(a1-6)[Man(a1-2)Man(a1-2)Man(a1-3)]Man
# How it was run: as §1
# Man(a1-3)[Man(a1-6)]Man = target: Man(a1-3)[Man(a1-6)]Man
# How it was run: as §1
# [20] = target: Man(a1-3)[Man(a1-6)]Man(a1-6)[Man(a1-2)Man(a1-3)]Man(b1-4)GlcNAc(b1-4)GlcNAc
# How it was run: as §1
# Man(a1-6)Man = target: Man(a1-6)Man
# How it was run: as §1
# [21] = target: Neu5Ac(a2-3)Gal(b1-3)GalNAc(b1-3)Gal(a1-4)Gal(b1-4)Glc
# How it was run: as §1
# [22] = target: Neu5Ac(a2-3)Gal(b1-4)GlcNAc(b1-2)Man
# How it was run: as §1
# [23] = target: Neu5Ac(a2-3)Gal(b1-4)GlcNAc(b1-3)Gal
# How it was run: as §1
# [24] = target: Neu5Ac(a2-3)Gal(b1-4)GlcNAc(b1-3)Gal(b1-4)GlcNAc(b1-3)Gal(b1-4)GlcNAc
# How it was run: as §1
# [25] = target: Neu5Ac(a2-3)Gal(b1-4)GlcNAc(b1-3)Gal(b1-4)[Fuc(a1-3)]GlcNAc
# How it was run: as §1
# [26] = target: Neu5Ac(a2-3)Gal(b1-4)GlcNAc(b1-6)[Neu5Ac(a2-3)Gal(b1-3)]GalNAc
# How it was run: as §1
# [27] = target: Neu5Ac(a2-6)Gal(b1-3)GlcNAc(b1-3)[Gal(b1-4)GlcNAc(b1-6)]Gal(b1-4)Glc
# How it was run: as §1
# Neu5Ac(a2-6)Gal(b1-4)Glc = target: Neu5Ac(a2-6)Gal(b1-4)Glc
# How it was run: as §1
# [28] = target: Neu5Ac(a2-6)Gal(b1-4)GlcNAc(b1-2)Man(a1-3)[Gal(b1-4)GlcNAc(b1-2)Man(a1-6)]Man(b1-4)GlcNAc(b1-4)GlcNAc
# How it was run: as §1
# [29] = target: Neu5Ac(a2-6)Gal(b1-4)GlcNAc(b1-2)Man(a1-3)[Man(a1-6)]Man(b1-4)GlcNAc(b1-4)GlcNAc
# How it was run: as §1
# [30] = target: Neu5Ac(a2-6)Gal(b1-4)GlcNAc(b1-3)Gal(b1-4)GlcNAc(b1-3)GalNAc
# How it was run: as §1
# [31] = target: Neu5Ac(a2-6)Gal(b1-4)GlcNAc(b1-6)GalNAc
# How it was run: as §1
# [32] = target: Neu5Ac(a2-8)Neu5Ac(a2-8)Neu5Ac(a2-3)[Gal(b1-3)GalNAc(b1-4)]Gal(b1-4)Glc
# How it was run: as §1
# [33] = target: Neu5Ac(a2-8)Neu5Gc(a2-3)Gal(b1-4)GlcNAc
# How it was run: as §1
# [34] = target: Neu5Gc(a2-6)Gal(b1-4)GlcNAc
# How it was run: as §1
binder,measurement,setting,value
B1,glycan array binding signal (z-score),[1],-0.248
same,glycan array binding signal (z-score),[2],-0.414
same,glycan array binding signal (z-score),[3],0.215
same,glycan array binding signal (z-score),[4],0.398
same,glycan array binding signal (z-score),[5],-0.182
same,glycan array binding signal (z-score),Gal(a1-2)Gal,0.247
same,glycan array binding signal (z-score),Gal(a1-3)Gal(b1-3)GlcNAc,2.92
same,glycan array binding signal (z-score),Gal(a1-3)Gal(b1-4)Glc,-0.144
same,glycan array binding signal (z-score),Gal(a1-4)GlcNAc,-0.206
same,glycan array binding signal (z-score),Gal(b1-2)Gal,2.94
same,glycan array binding signal (z-score),Gal(b1-3)Gal,-0.316
same,glycan array binding signal (z-score),Gal(b1-3)GalNAc,-0.143
same,glycan array binding signal (z-score),[6],-0.438
same,glycan array binding signal (z-score),[7],-0.632
same,glycan array binding signal (z-score),[8],3.2
same,glycan array binding signal (z-score),[9],-0.289
same,glycan array binding signal (z-score),[10],4.27
same,glycan array binding signal (z-score),[11],3.43
same,glycan array binding signal (z-score),[12],-0.205
same,glycan array binding signal (z-score),[13],-0.507
same,glycan array binding signal (z-score),Gal(b1-4)GlcNAc6P,4.74
same,glycan array binding signal (z-score),Gal(b1-6)Gal,0.393
same,glycan array binding signal (z-score),Gal3S(b1-3)GlcNAc,-0.1
same,glycan array binding signal (z-score),Gal3S(b1-4)Glc,4.16
same,glycan array binding signal (z-score),Gal3S6S(b1-4)GlcNAc6S,2.24
same,glycan array binding signal (z-score),GalNAc(b1-3)Gal,0.532
same,glycan array binding signal (z-score),[14],-0.153
same,glycan array binding signal (z-score),GalNAc(b1-4)GlcNAc6S,-0.467
same,glycan array binding signal (z-score),Glc(a1-6)Glc(a1-6)Glc,0.075
same,glycan array binding signal (z-score),GlcA(b1-6)Gal,0.408
same,glycan array binding signal (z-score),[15],0.38
same,glycan array binding signal (z-score),[16],0.147
same,glycan array binding signal (z-score),GlcNAc(b1-3)Gal(b1-4)Glc,-0.256
same,glycan array binding signal (z-score),[17],-0.006
same,glycan array binding signal (z-score),Kdn(a2-3)Gal(b1-3)GalNAc,-0.202
same,glycan array binding signal (z-score),[18],-0.556
same,glycan array binding signal (z-score),[19],-0.506
same,glycan array binding signal (z-score),Man(a1-3)[Man(a1-6)]Man,-0.411
same,glycan array binding signal (z-score),[20],-0.239
same,glycan array binding signal (z-score),Man(a1-6)Man,3.82
same,glycan array binding signal (z-score),[21],-0.375
same,glycan array binding signal (z-score),[22],3.6
same,glycan array binding signal (z-score),[23],-0.531
same,glycan array binding signal (z-score),[24],-0.508
same,glycan array binding signal (z-score),[25],2.73
same,glycan array binding signal (z-score),[26],-0.439
same,glycan array binding signal (z-score),[27],-0.533
same,glycan array binding signal (z-score),Neu5Ac(a2-6)Gal(b1-4)Glc,-0.2
same,glycan array binding signal (z-score),[28],-0.321
same,glycan array binding signal (z-score),[29],-0.28
same,glycan array binding signal (z-score),[30],-0.361
same,glycan array binding signal (z-score),[31],2.77
same,glycan array binding signal (z-score),[32],-0.06
same,glycan array binding signal (z-score),[33],-0.319
same,glycan array binding signal (z-score),[34],-0.433

# Source: the supplement of paper PMC8728848
